Compounds with a hit are over-represented: about 10% of the library has one in this group of screens.
Luciferase inh: inhibitors of firefly (Photinus pyralis) luciferase; P08659; purified P. pyralis luciferase, luminescence, biochemical; Potency, µM (top dose mostly 115 µM), hits mostly inhibitors; 2.5% of 76,000 active; note: nearly all actives have a fitted effect of over 65% in size
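FLuc 10nM, D-luciferin 10uM, ATP 10uM, Mg acetate 10mM, Tris acetate pH 7.5, Tween/BSA; cpd qHTS; enzyme added last; CCD luminescence.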
hNpr1 antagonist: human Npr1 receptor antagonism | HEK293 hNpr1 GloSensor cGMP, ANP-stimulated luminescence | AID 1347048 | P16066 | 1.6% of 76,000 active | Potency, µM (doses to about 46.3 µM), for inactives: at the highest dose activity change, negative = inhibition, actives largely listed as inhibitors; calls by dose curve; note: nearly all actives have a fitted effect of over 60% in size
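HEK293 cells stably expressing human Npr1 and cGMP GloSensor pGS-40F, loaded 2 h with 2% GloSensor reagent, given compound 30 min at room temperature. Luminescence read before and 20 min after 0.1 nM hNppA.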
HEK cytotox: kills HEK 293 cells. Potency, µM (highest dose often 115 µM), for the others: top-dose activity change, negative = cytotoxicity, hits mostly inhibitors. AID 1345083. HEK 293 viability, ATP luminescence (CellTiter-Glo), 48-72 h. 6.6% of 94,000 active; note: nearly all actives have a fitted effect of over 60% in size
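Cells seeded first (HEK 293, 250 cells/well), then compound added by pintool. Incubation ran 48 or 72 hr at 37 degree Celsius. CellTiter-Glo was added and luminescence imaged after 10 min at room temperature.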
GPT2 inh: GPT2 alanine aminotransferase inhibition; Q8TD30; Potency, µM (doses to about 57.7 µM), inactives show top-dose activity change, negative = inhibition, usual class: inhibitors; 0.25% of 100,000 active; AID 1671188; Recombinant GPT2, coupled pyruvate oxidase/HRP Amplex Red fluorescence; note: nearly all actives have a fitted effect of over 60% in size
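Fluorescence of coupled pyruvate oxidase/HRP/Amplex Red system (50uM Amplex, 30 min, dark) reports pyruvate formed by GPT2. Enzyme reaction: 10ng/uL GPT2, 2mM L-alanine, 250uM a-KG, 30 min room temperature, pH 7.5; 50uM AOA control.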
3T3 cytotox: NIH 3T3 cell cytotoxicity; NIH 3T3 viability, CellTiter-Glo ATP luminescence, 48-72 h; Potency, µM (titrated, usually from 96.7 µM), without a hit: top-dose activity change, negative = cytotoxicity, hits mostly inhibitors; 4.3% of 94,000 active; AID 1345082; note: nearly all actives have a fitted effect of over 55% in size
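Cells were seeded at 400 per well, treated with pin-transferred compound, and kept 48 or 72 hr at 37 °C before CellTiter-Glo addition and luminescence imaging of cellular ATP.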
Active calls of the source: *; i = inactive; ? = inconclusive; / = no result shown; [ ] = dose if it differs, or a comment. Unless noted, calls come from the whole dose curve; as a rule, active = well fitted curve in the direction sought with a large enough effect; inconclusive = small, poorly fitted or top-dose-only effect, or another doubt; inactive = no such curve, though single readings can be large; an effect the other way counts as inactive or inconclusive. % is set by controls: 0 for no effect and ±100 for the full control effect; potency is the fitted concentration of half-maximal effect.

SMILES	Luciferase inh	hNpr1 antagonist	HEK cytotox	GPT2 inh	3T3 cytotox
COc1ncccc1-c1cnc2[nH]cc(CC(=O)NC3CC3)c2c1	i	-25%[70.6 µM]	?	-3%[88.5 µM]	25µM*
COc1ccc(-c2nnc3ccc(N4CCN(C(C)=O)CC4)nn23)nc1	i	-8%[70.6 µM]	-4%[172 µM]	-28%[88.5 µM]	?
COCc1ccc2c(c1)c(OC(C)(C)C(=O)N1CC(O)C1)nn2Cc1ccccc1	i	3%[70.6 µM]	?	-3%[88.5 µM]	100µM*
O=C(c1ccccc1Cl)N1CCN(c2nccc(Nc3ccccc3F)n2)CC1	/	/	?	3%	?
CC(C)(C)CNc1cc(Cl)nc2ccnn12	i	13%[70.6 µM]	?	i	-11%[138 µM]
CCN(CC)C(=O)c1coc(COc2ccc3c(c2)C(c2cccc(F)c2)N(C(=O)C(C)C)CC3)n1 (stereo not drawn)	i	-17%	?	i	?
CCNC(=O)C1CCN(C(=O)c2ccc3nc(-c4ccccc4)cn3c2)C1 (stereo not drawn)	35µM*	-1%	-2%	2%	i
C[C@H]1CCCN1C(=O)c1nnc(COc2cccc(C(F)(F)F)c2)n1-c1ccccc1	i	-16%[70.6 µM]	?	2%[88.5 µM]	?
COc1ccccc1C(=O)Nc1ccc2c(c1)CN(Cc1ccc(F)cc1)C(=O)C(C)O2 (stereo not drawn)	i	-23%	35µM*	i	?
Cc1cccc2c(C3CCN(S(=O)(=O)c4c(Cl)cccc4Cl)CC3)c[nH]c12	i	-1%	?	-11%	?
COCC(=O)NCc1cc2n(n1)CCCN(Cc1cc3ccccc3s1)C2	i	1%	20µM*	i	?
Cc1cc(=O)n(CC(=O)Nc2ccc(C(C)C)cc2)c(N2CCc3ccccc3C2)n1	i	-13%	?	4%	25µM*
COc1ccc(-c2[nH]nc3ncc(-c4ccc([S+](C)(=O)[O-])cc4)nc23)c(C)c1	i	-20%[70.6 µM]	56µM*	-36%[88.5 µM]	?
COCCNc1ncc(-c2ccsc2)c2c1OCC2	22µM*	-13%[70.6 µM]	?	i	?
Cc1nn2c(c1-c1cccnc1N1CCOCC1)N(C(=O)c1cc3ccccc3n1C)CCC2	i	5%	-11%	-15%	?
O=C(NCc1ccc(Cl)cc1)c1cn2cc(-c3ccc(C(F)(F)F)cc3)sc2n1	/	/	-4%	3%	-10%
CNC(=O)NCCc1ncc(C)n1C1CCCCCC1	i	4%	2%	i	-3%
Cc1ccsc1CN1CCOc2cc([S+](=O)([O-])Nc3ccccc3)ccc2C1	i	?	63µM*	3%[88.5 µM]	45µM*
COCCCNC(=O)CCN(CCC(C)C)C(=O)c1cc(C)oc1C	i	-3%	?	i	-7%
COCCNC(=O)c1ccc2nnc(-c3ccc(Cl)cc3Cl)n2c1	/	/	i	-21%	-8%
CS(=O)(=O)N1CCCC(C(=O)NCCN2CCOCC2)CCNC(=O)CC1 (stereo not drawn)	i	5%	i	-8%	0%
COc1ccccc1-c1cccc(CN2CCCC(C(=O)N3CCCC3)C2)c1 (stereo not drawn)	/	/	?	0%	?
CN(C)c1cc(N2CCCC(NS(C)(=O)=O)C2)ncn1 (stereo not drawn)	i	0%	1%	1%	5%
Cc1cccc(C(=O)N2CCC(Cc3nc(C(C)C)no3)CC2)c1	i	-23%	?	i	?
Cc1ccc(C)c(Cn2ccn3nc4c(c3c2=O)CCCC4)c1	i	-1%	40µM*	i	?
SMILES	Luciferase inh	hNpr1 antagonist	HEK cytotox	GPT2 inh	3T3 cytotox
COc1ccc(-c2cc(C(=O)NCC(F)(F)F)c3c(C4CCNC4)nn(C)c3n2)cc1 (stereo not drawn)	/	/	79µM*	i	?
O=C(c1ccccc1Cl)N1CCC(n2cc(-c3nc(-c4ccccc4)no3)nn2)CC1	i	?	?	i	-24%
COc1ccccc1CCC(=O)N1CCC(Cc2nc(-c3ccc(F)cc3)no2)CC1	i	?	?	i	?
Cc1ccc(C)c(-n2nc(-c3c(C)nc4scc(CC(=O)NC5CCCCC5)n4c3=O)cc2C)c1	i	-1%	?	-4%	40µM*
Cc1cc(C(=O)N2CC(Oc3ccc(-c4nc(-c5ccccc5)no4)cc3)C2)n(C)n1	?	5.6µM*	11µM*	-25%	?
O=C(c1ccccc1F)N1CCN(c2nccc(Nc3ccccc3F)n2)CC1	/	/	35µM*	i	?
Cc1ccccc1-c1cnc2[nH]cc(CC(=O)Nc3ccccc3)c2c1	i	?	?	i	40µM*
O=C(NC1CCCN(c2cc(-c3ccccc3)[nH]n2)C1)c1c[nH]c2ccccc12 (stereo not drawn)	40µM*	-19%	?	?	?
O=C(NC1CCCN(c2cc(-c3ccc(F)cc3)[nH]n2)C1)c1ccc2nc[nH]c2c1 (stereo not drawn)	16µM*	-23%	?	-26%	?
O=C(Nc1ccc(Cl)cc1Cl)c1ccn2cncc2c1	i	-6%[70.6 µM]	?	i	-7%[138 µM]
O=Cc1cccc(-c2ccc(C(=O)O)o2)c1	/	/	i	0%[88.5 µM]	i
CN(CC(O)COc1cccc(CNCCc2ccc(F)cc2)c1)C1CCCCC1 (stereo not drawn)	i	-9%	18µM*	?	?
CCN1c2cc(C(=O)Nc3ccc(SC)cc3)ccc2C(=O)N2CCCCC21 (stereo not drawn)	?	-25%	?	i	40µM*
c1cc(Cn2ccc3c(N4CCOCC4)nc(-c4ccc5cn[nH]c5c4)cc32)ccn1	i	-21%[70.6 µM]	40µM*	i	25µM*
O=C(N1CCOCC1)N1CCn2c(nnc2-c2cncc(Br)c2)C1	/	/	i	-11%	0%
COc1ccc(CCNC(=O)c2nc3sccn3c2-c2ccc(OC)cc2)cc1	/	/	?	3%	?
Cn1ncc(N2CCC(CNC(=O)c3cn(CCN)nn3)C2)cc1=O (stereo not drawn)	i	6%	i	5%[11.5 µM]	i
Cc1cn2nc(C(=O)NCc3ccccn3)cc2c(=O)[nH]1	i	18%	-6%	i	-16%
COc1ccc(NC(=O)c2ccc(Cn3ccn4nc5c(c4c3=O)CCCC5)cc2)cc1OC	i	-4%	?	1%	?
COc1ccc(C(=O)NC2CCCN(c3cc(-c4ccccc4)[nH]n3)C2)cc1OC (stereo not drawn)	28µM*	-10%	?	-8%	-29%
COc1ccc2[nH]c(C(=O)N3C[C@@H](Oc4cccnc4)C[C@H]3C(=O)N3CCCC3)cc2c1	i	-6%	2%	-9%	-19%
